Screens deposited in PubChem by National Center for Advancing Translational Sciences (NCATS).
JMJD2A Tudor inh – blocks the human JMJD2A Tudor domain; O75164; 4.4% of 390,000 active; Potency, µM (series often up to 114 µM), for the others: top-dose activity change, negative = inhibition, actives largely listed as inhibitors; AlphaScreen JMJD2A-Tudor / H3K4me3 peptide binding; also: potency is read from the fitted curve at half-maximal effect; % is scaled to controls: 0 for no effect and ±100 for the full control effect; nearly all actives have a fitted effect of over 50% in size
G9a block – inhibitors of human histone lysine methyltransferase G9a; Q96KQ7; Potency, µM (highest dose often 102 µM), for the others: top-dose activity, negative = inhibition, actives largely listed as inhibitors; 8.8% of 350,000 active; G9a H3K9 monomethylation, AlphaScreen, 2 h; also: potency is read from the fitted curve at half-maximal effect; % is scaled to controls: 0 for no effect and ±100 for the full control effect; nearly all actives have a fitted effect of over 75% in size
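Methyltransferase reactions run at room temperature for 2 h (20 nM enzyme, 500 nM biotin-H3K9 peptide, 20 uM SAM) after a 15 min compound preincubation; product detected by AlphaScreen beads and anti-H3K9me1 antibody.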
HP1b binding inh – blocks HP1-beta chromodomain binding to methylated histone tails; AlphaScreen HP1-beta / biotin-H3K9me3 peptide binding; 0.56% of 390,000 active; Potency, µM (doses to about 114 µM), for inactives: at the highest dose activity change, negative = inhibition, usual class: inhibitors; P83916; also: potency is read from the fitted curve at half-maximal effect; nearly all actives have a fitted effect of over 70% in size
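HP1-beta protein (50 nM final) preincubated 30 min at room temperature with biotinylated H3(1-18)K9me3 peptide (50 nM) in PBS pH 7.4, 0.01% Tween-20, then compound added for 30 min. AlphaScreen streptavidin donor/nickel chelate acceptor beads (10 ug/mL final), 30 min dark, luminescence read.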
Six1-Eya2 blk – blocks human Six1 binding to Eya2; Q15475+O00167; AlphaScreen GST-Six1/His-Eya2 binding, biochemical; hits give low values; activity change, % (no concentration beside the values); 0.56% of 360,000 active; in the data active = activity change below about -65%; inconclusive = mostly about -30% to -63%; also: % is scaled to controls: 0 for no effect and ±100 for the full control effect
Target sequence (O00167 whole entry, looked up): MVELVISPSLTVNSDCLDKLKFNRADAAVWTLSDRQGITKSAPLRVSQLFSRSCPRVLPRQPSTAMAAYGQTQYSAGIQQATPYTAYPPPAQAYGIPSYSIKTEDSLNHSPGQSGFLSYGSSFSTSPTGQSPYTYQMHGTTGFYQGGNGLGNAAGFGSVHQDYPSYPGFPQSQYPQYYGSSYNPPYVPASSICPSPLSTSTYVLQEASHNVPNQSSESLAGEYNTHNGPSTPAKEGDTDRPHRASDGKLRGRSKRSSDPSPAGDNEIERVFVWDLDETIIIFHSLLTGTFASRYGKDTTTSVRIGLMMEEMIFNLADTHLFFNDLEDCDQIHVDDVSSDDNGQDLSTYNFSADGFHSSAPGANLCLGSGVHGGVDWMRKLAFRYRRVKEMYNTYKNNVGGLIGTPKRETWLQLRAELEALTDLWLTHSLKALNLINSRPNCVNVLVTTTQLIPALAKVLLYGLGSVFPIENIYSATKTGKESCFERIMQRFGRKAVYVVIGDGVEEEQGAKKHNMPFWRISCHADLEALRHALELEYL
Target sequence (Q15475 whole entry, looked up): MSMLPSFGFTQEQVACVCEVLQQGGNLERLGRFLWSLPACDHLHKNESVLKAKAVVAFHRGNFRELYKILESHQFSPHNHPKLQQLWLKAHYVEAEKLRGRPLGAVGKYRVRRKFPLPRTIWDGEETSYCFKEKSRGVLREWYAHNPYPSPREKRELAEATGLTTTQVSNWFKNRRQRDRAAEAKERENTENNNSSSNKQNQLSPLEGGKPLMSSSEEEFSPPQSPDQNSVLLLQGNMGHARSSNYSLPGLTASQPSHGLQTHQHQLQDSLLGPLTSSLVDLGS
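Compounds are tested against tagged Six1 and Eya2 proteins bridged by glutathione donor and nickel acceptor beads; after a one-hour incubation at 37 °C without light, AlphaScreen emission is recorded.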
CtBP-E1A inh – blocks the CtBP interaction with E1A | AlphaScreen GST-E1A/His-CtBP binding, 1536-well; hits give low values | activity change, % (no concentration beside the values) | 0.49% of 340,000 active | AID 651724; in the data active = activity change below about -65%; inconclusive = mostly about -30% to -63%; also: % is scaled to controls: 0 for no effect and ±100 for the full control effect
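Homogeneous bead-based format: GST-tagged E1A captured on glutathione donor beads, His-tagged CtBP on nickel acceptor beads; compounds precede bead addition by 2 h at 37 °C.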
BAZ2B inh – inhibitors of human BAZ2B bromodomain | Q9UIF8 | AlphaScreen BAZ2B-H3K14Ac peptide displacement | Potency, µM (series often up to 114 µM), for the others: top-dose activity change, negative = inhibition, actives largely listed as inhibitors | 4.4% of 360,000 active; also: potency is read from the fitted curve at half-maximal effect; % is scaled to controls: 0 for no effect and ±100 for the full control effect; nearly all actives have a fitted effect of over 60% in size
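AlphaScreen displacement of biotin-H3(5-23)K14Ac peptide (50 nM final) from BAZ2B (50 nM final) in PBS pH 7.4, 0.01% Tween-20; complex preformed 30 min RT, then compounds (top 110 uM) 30 min RT, beads 20 min dark.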
* hit, by the source's call; u = inconclusive; x = not tested or not shown; [ ] = dose if it differs, or a comment. Compounds with a hit are over-represented: about 10% of the library has one in this group of screens. Unless noted, calls follow the shape of the dose curve; as a rule, active = well fitted inhibition curve with a large enough effect; inconclusive = small, poorly fitted or top-dose-only effect; inactive = no such curve, though single readings can be large or run the other way.

SMILES | JMJD2A Tudor inh | G9a block | HP1b binding inh | Six1-Eya2 blk | CtBP-E1A inh | BAZ2B inh
CC(=O)NS(=O)(=O)c1ccc(NC(=O)/C=C/c2ccco2)cc1 | -17% | 45µM* | 10% | 12 | 7 | -22%
CC(=O)Nc1ccc2nsnc2c1 | -13% | -1% | 24% | -3 | x | -2%
COc1ccc(C(NC(C)=O)c2cc(Cl)c3cccnc3c2O)cc1 (centres undefined) | u | -10%[0.501 µM] | 58% | -83* | -93* | u
CCC1CCCCN1C(=O)CCNS(=O)(=O)c1ccc2c(c1)oc(=O)n2C (centres undefined) | -10% | 12%[0.0925 µM] | 13% | 1 | -5 | -2%
Cc1ccccc1NC(=S)c1nc2ccccc2[nH]1 | u | 10%[59 µM] | 2% | -90* | -84* | 11µM*
COC(=O)C1CCN(C(=O)c2cc(-c3ccco3)nc3ccccc23)CC1 | 28µM* | x | u | -30 | x | x
Cn1c(=O)c2c(SCC(=O)NCc3ccc(F)cc3)nc(-c3ccccc3Cl)nc2n(C)c1=O | -12% | 6%[59 µM] | 13%[57 µM] | x | x | 4%
Oc1cccc(C=NNc2ccccn2)c1 | -25% | x | 30% | -8 | 3 | x
CCOc1ccc(Nc2cc(C)c(C#N)c3nc4ccccc4n23)cc1 | -3% | 7%[59 µM] | 45% | x | x | -7%
O=C(CCS(=O)(=O)c1ccccc1)Nc1ccc(Cl)cn1 | -20% | 45µM* | u | -3 | 4 | u
Cc1oc(C)c2c(=O)ccc3c(c12)OC(N)=C(C#N)C3c1ccccc1Cl (centres undefined) | -3%[11.4 µM] | 28µM* | -28% | 3 | -9 | u
Cc1ccc(-n2c(-c3cc(C)n(C)n3)n[nH]c2=S)cc1 | 7.1µM* | 7.9µM* | 14% | 4 | 2 | -26%
O=C(O)c1ccc(COc2ccc3c4c(c(=O)oc3c2)CCC4)o1 | u | 40µM* | -22% | -17 | -13 | u
O=C1NN(c2cccc(Br)c2)C(=O)/C1=C\c1ccc(O)cc1 | -25% | 3.5µM* | 2% | -1 | x | -36%
O=C(C1CCN(S(=O)(=O)c2ccccc2)CC1)N1CCc2ccccc21 | -11% | x | 30% | 3 | 5 | -6%
CCN1CCCC1CNC(=O)c1ccc(Sc2ccccc2Cl)c([N+](=O)[O-])c1 (centres undefined) | u | 9%[59 µM] | -21% | 7 | 10 | 28µM*
CCc1ccc(O)c(C(=O)c2cnc3cc(-c4ccc(C)cc4)nn3c2)c1 | -13% | 3%[59 µM] | 12% | x | x | -17%
O=C(COC(=O)CCC(=O)c1ccc(Cl)cc1)NCc1ccco1 | u | 50µM* | -14% | -27 | -2 | x
Cc1ccc(C(=O)c2c(C)oc3c2C(=O)C(=O)c2ccccc2-3)cc1 | 45µM* | u | 18µM* | -13 | u | 32µM*
CCCCN1C[C@H](C)[C@@H](CC(=O)Nc2ccccc2)C1=O | x | x | x | 3 | 0 | x
COc1cc(CNCc2cccs2)ccc1OCc1cccs1 | -10% | -3%[59 µM] | 17% | 1 | 8 | 11%
O=[N+]([O-])c1ccccc1Nc1cccc(F)c1 | 45µM* | x | u | u | u | x
Cc1ccc(N2C(=O)CC(NNC(=O)Cc3ccc(F)cc3)C2=O)cc1Cl (centres undefined) | 0% | -4%[12.7 µM] | 37% | -1 | x | 11%
CCOc1ccc(NC(=O)CN(C)C(=O)c2ccc3nc(CC)c(CC)nc3c2)cc1OCC | -19% | 50µM* | 17% | -16 | 0 | 0%
COc1ccc(CCN(C)CCCN2CC(c3ccccc3)CC2=O)cc1OC (centres undefined) | 25µM* | 50µM* | -9% | 1 | 1 | u
COc1ccc(S(=O)(=O)Nc2ccc3c(c2)C(=O)N([C@H](C)CO)C[C@H](C)[C@@H](CN(C)C(=O)NC2CCCCC2)O3)cc1 | -11% | x | 40% | -2 | x | x
CC(=O)N1c2ccc(S(=O)(=O)N3CCCCCC3)cc2CC1C(=O)NCc1ccccc1F (centres undefined) | -8% | 0%[59 µM] | 16% | x | x | -13%
COc1ccc2c(c1)c1c(c(=O)n(-c3ccccc3C)c(=O)n1CC(=O)Nc1c(C)cccc1C)n2C | -5% | -17%[59 µM] | 21% | x | x | -10%
CCOc1ccc(NS(=O)(=O)c2ccc(C(=O)NCCCN3CCOCC3)cc2)cc1 | -6% | 16% | 29% | 7 | 2 | -16%
